Assay outcomes as filed in PubChem BioAssay.
Compounds with a hit are over-represented: about 2.6% of the library has one in this group of screens.
Mcl1 Bid PPI: Mcl-1/Bid interaction inhibition; AID 1021; hit rate 0.97% among 220,000; inhibition, % at 21.7 µM; TR-FRET Mcl-1/Bid-Dy647 peptide binding, 1536-well; Q07820;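 active means compounds that cut the binding signal by more than half at the single screening dose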;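 further: His-tagged Mcl-1 with europium anti-His antibody binding Bid BH3 peptide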
Target sequence (Q07820 whole entry, looked up): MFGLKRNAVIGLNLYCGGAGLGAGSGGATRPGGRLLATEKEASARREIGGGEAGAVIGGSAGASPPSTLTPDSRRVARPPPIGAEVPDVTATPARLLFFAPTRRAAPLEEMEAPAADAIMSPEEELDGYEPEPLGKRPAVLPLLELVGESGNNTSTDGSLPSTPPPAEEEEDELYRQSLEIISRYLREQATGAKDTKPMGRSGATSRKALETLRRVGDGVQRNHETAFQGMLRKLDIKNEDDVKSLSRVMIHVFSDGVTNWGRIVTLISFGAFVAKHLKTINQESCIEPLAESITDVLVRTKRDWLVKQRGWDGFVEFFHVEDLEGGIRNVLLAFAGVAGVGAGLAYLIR
Mcl1-Noxa inh: Mcl-1/Noxa interaction inhibition. Q07820. TR-FRET Mcl-1/Noxa peptide binding, 2 h. inhibition, % at 21.7 µM. hit rate 1.5% among 220,000;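 active means compounds that cut the protein-peptide binding signal by more than 50% relative to plate controls in a single-dose test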;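 further: His-tagged Mcl-1 with rhodamine Noxa BH3 peptide and terbium anti-His antibody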
Bim-Mcl-1: inhibitors of Bim-Mcl-1 interaction, human; Q07820; Bead-based flow cytometry, Bim peptide-Mcl-1 binding; inhibition, % at 10 µM; hit rate 0.1% among 190,000; AID 1009; in the data active means inhibition above about 40%
MCL1 BIM primary: MCL1-BIM-BH3 interaction inhibition (human); GST-MCL1 / FITC-Bim-BH3 fluorescence polarization; inhibition, % at 10.9 µM; hit rate 0.68% among 320,000; AID 2057;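 active means inhibition above the mean inhibition of all tested compounds plus 3 SD, set per campaign, cut at about 40% in these data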;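 further: higher means more loss of mP so more displacement of Bim peptide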
eIF4E-4G inh: eIF4E/eIF4G interaction inhibition in translation initiation; P63073+Q04637; TR-FRET eIF4E-eIF4GI(517-606) binding, 2 h; inhibition, % at 21.7 µM; hit rate 0.37% among 220,000;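 active means inhibition above about 30%, limit read from the data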
14-3-3 Bad inh: disrupts binding of bovine 14-3-3 zeta to phospho-Bad peptide | P63103 | TR-FRET 14-3-3zeta/Dy647-pBad peptide displacement, 1 h | hit rate 0.71% among 220,000 | AID 781 | inhibition, % at 21.7 µM;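 active means inhibition above about 70%, limit read from the data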
Target sequence (P63103 whole entry, looked up): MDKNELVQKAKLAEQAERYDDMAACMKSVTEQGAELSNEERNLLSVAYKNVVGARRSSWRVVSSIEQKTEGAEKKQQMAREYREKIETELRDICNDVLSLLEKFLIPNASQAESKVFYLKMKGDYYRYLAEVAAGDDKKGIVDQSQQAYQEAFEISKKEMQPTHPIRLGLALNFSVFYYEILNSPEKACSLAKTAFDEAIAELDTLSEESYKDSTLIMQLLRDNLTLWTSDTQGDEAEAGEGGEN
Numbers stand for hits; . = inactive; / = not tested or not shown; [ ] = another dose, or the depositor's remark.

SMILES | Mcl1 Bid PPI | Mcl1-Noxa inh | Bim-Mcl-1 | MCL1 BIM primary | eIF4E-4G inh | 14-3-3 Bad inh
COc1ccc(C(=O)/C=C/c2ccc(N3CCCCC3)c([N+](=O)[O-])c2)cc1 | 100 | . | . | . | . | .
O=C1C=C(c2ccc(CO)cc2)C[C@@H](c2ccc3c(c2)OCO3)C1 | / | / | / | . | / | /
COC(=O)CCC(=O)OC1(C)C(=O)C2=CN(C3CCCC3)C(c3ccc(OC)cc3)=CC2=C(Br)C1=O (configuration not stated) | . | . | / | . | . | .
COc1ccc(Cl)cc1NC(=O)CN1CCN(S(=O)(=O)N2CCCCC2)CC1 | / | / | / | . | / | /
COc1ccc(CCNC(=O)C(=O)NCC2CCCN2S(=O)(=O)c2ccccc2)cc1OC (configuration not stated) | / | / | / | . | / | /
CC(CC1C(C#N)=C(N)OC2=C1C(=O)CCC2)c1ccccc1 (configuration not stated) | 60.2 | . | . | . | . | .
Cc1cccc(-n2c(O)c(C=Nc3ccccc3-c3n[nH]c(=S)[nH]c3=O)c3ccccc3c2=O)n1 | . | . | / | . | 50 | .
CC(Cc1c[nH]c2ccccc12)C(=O)NCc1ccco1 (configuration not stated) | / | / | / | . | / | /
COc1ccc(C)cc1N(C(=O)COc1cccc(F)c1)c1nc2ccccc2s1 | . | . | . | . | . | .
CCCOc1ccc(Cc2nn3c(=O)/c(=C/c4ccco4)sc3nc2=O)cc1 | . | 75 | . | . | . | .
CCOc1ccc(OCC)c(NC(=O)CN2CCN(c3ccc(C)cc3C)CC2)c1 | 51 | . | . | . | . | .
O=c1c2ccccc2sn1-c1cc(S(=O)(=O)N2CCOCC2)ccc1N1CCOCC1 | . | 74.8 | . | . | 70.5 | 73.9
O=C(CCN1C(=O)C2C3C=CC(C4CC34)C2C1=O)Nc1ccc(Cl)cc1O (configuration not stated) | / | / | / | . | / | /
COc1ccc(/C=C2/C(=O)N(c3nc4ccccc4s3)N=C2CSc2ccc(Cl)cc2)cc1 | 51 | 91 | . | . | . | .
O=C(COC(=O)c1ccc[n+]([O-])c1)Nc1c(Br)cc([N+](=O)[O-])cc1Br | . | . | . | . | . | .
Cc1cc(=O)c2cc3nc(-c4cccnc4)oc3c(Br)c2o1 | . | 53.9 | / | . | . | .
CCCCN(C(=O)c1cccc2c(=O)c(C)c(-c3ccccc3)oc12)c1ccccc1 | . | . | . | / | . | .
CCCN(CCO)Cc1ccc(Br)cc1 | . | . | . | . | . | 84
COc1ccc(Br)c2oc(S)cc(=O)c12 | . | 63.5 | . | . | . | .
Cc1sc(-n2c(C)cc(/C=C3\SC(=S)NC3=O)c2C)c(C#N)c1C | . | 75 | . | . | . | .
CN(c1ccc(F)cc1)S(=O)(=O)c1ccc2[nH]cc(C(=O)O)c(=O)c2c1 | 58 | . | . | . | . | .
COC(=O)/C(C#N)=C/c1ccc(OC(=O)c2ccccn2)cc1 | . | . | . | . | . | .
Oc1ccccc1Nc1nc(NCc2ccco2)c2ccccc2n1 | . | 60.2 | / | . | . | .
Cc1cccc(NC(=O)C2CCCN(c3nc(C)cc(C)n3)C2)c1 (configuration not stated) | . | . | . | . | . | .
COCCn1c(=N)c(C(=O)NCc2ccco2)cc2c(=O)n3cc(C)ccc3nc21 | . | . | . | 68.7 | . | .
SMILES | Mcl1 Bid PPI | Mcl1-Noxa inh | Bim-Mcl-1 | MCL1 BIM primary | eIF4E-4G inh | 14-3-3 Bad inh
CC(=O)NC1C(=O)N=C(SCC(=O)NC(C)c2ccccc2)NC1=O (configuration not stated) | 55.5 | . | . | . | . | .
COCCNC(=O)c1noc2c1CCc1cc(OC)ccc1-2 | . | 64.6 | . | . | . | .
Cc1ccc(C(=O)NCc2ccccn2)cc1NC1=NC2CS(=O)(=O)CC2S1 (configuration not stated) | / | / | / | . | / | /
Cc1cc(C)cc(OCC(=O)NNC(=O)c2cc(C)[nH]n2)c1 | . | . | . | . | . | .
CC(=O)Nc1ccc(S(=O)(=O)N2CCN(C(=O)C3COc4ccccc4O3)CC2)cc1 (configuration not stated) | / | / | / | . | / | /
CCCC1=C(C(=O)OCC)C(c2ccc(O)cc2)n2ncnc2N1 (configuration not stated) | . | 67 | . | . | . | .
Cc1nn(Cc2ccc(Cl)cc2)c(C)c1NC(=O)CCCn1nc([N+](=O)[O-])c(Cl)c1C | . | . | . | . | . | .
COc1cccc(N/C=C/C(=O)c2ccc(C)cc2)c1 | / | / | / | . | / | /
CCN(CC)C(=O)C1CCCN(c2ccc([N+](=O)[O-])cc2/C=N/NC(=O)c2cccc([N+](=O)[O-])c2)C1 (configuration not stated) | 62.5 | . | . | . | . | .
Cc1ccc(NC(=O)/C(C#N)=C/c2ccc(C)s2)c(C)c1 | . | . | . | 41 | . | .
c1cncc(-c2nc(NCc3ccco3)c3ccccc3n2)c1 | 53 | 51 | . | . | . | .
CCOc1cc(/C=N/NC(=O)C(=O)NCCCOC(C)C)cc(Br)c1O | . | 55.9 | . | . | . | .
Cc1c(C(=O)N2CCCC2)sc(NC(=O)c2ccccc2)c1C#N | . | . | . | . | . | 78[fluorescence artefact?]
CC(CCc1ccco1)NC(=O)c1cccc2c1C(=O)N(C1CCCCC1)C2 (configuration not stated) | . | . | . | . | . | .
Cc1ccc(C)c(N2C(=N)S/C(=C\c3ccc(-c4ccccc4C(=O)O)o3)C2=O)c1 | . | . | . | . | . | .
CC1(C)C2CC[C@]3(C)C(CC=C4[C@@H]5C[C@@](C)(CO)[C@@H](O)C[C@]56C[C@@H](OC6=O)[C@]43C)[C@@]2(C)CC[C@@H]1O (some centres not stated) | / | / | / | . | / | /
CN(C(=O)c1ccccc1C(=O)OCC(=O)c1ccc(Br)cc1)c1ccccc1 | / | / | / | . | / | /
Cc1ccc(S(=O)(=O)N2CCCCC2)cc1NC(=O)COC(=O)Cc1cccc(C(F)(F)F)c1 | . | . | / | . | . | .
N#Cc1ccc(C(c2nnnn2Cc2ccccc2)N2CCCC2)cc1 (configuration not stated) | . | . | . | . | . | 70
O=C(CSc1nc2scc(-c3ccccc3)c2c(=O)[nH]1)Nc1ccccc1 | / | / | / | . | / | /
Cc1ccc(C2CC(=O)C(C=NCCN3CCN(C(=S)Nc4ccccc4)CC3)=C(O)C2)cc1 (configuration not stated) | . | . | . | . | 97 | .
COc1ccc(CN2CCC(Oc3ccc(C(=O)N4CCCC4)cc3)CC2)c(F)c1 | / | / | / | . | / | /
COc1ccc(-c2cc([C@H]3[C@@H]4C=CCC[C@@]4(C)C(=O)N3Cc3ccccc3)ccc2F)cc1 | . | . | / | . | 45 | .
COc1ccccc1CNC(=O)CNCC1CCCO1 (configuration not stated) | 50 | . | . | . | . | .
CCOc1ccc2c(c1)nc(SCC(=O)c1ccc(Br)s1)n2C | . | . | . | . | . | .
O=C1N/C(=N\N=C\c2ccc3ncccc3c2)SC1Cc1ccc(SC(F)F)cc1 (configuration not stated) | 52 | . | . | . | . | .
CCc1cc2cc(C)cc(C)c2[nH]c1=S | . | 60 | . | . | . | .
Cc1ccc(NC(=O)c2ccc(NS(=O)(=O)c3ccc4[nH]c(=O)[nH]c4c3)cc2)nc1 | / | / | / | . | / | /
c1ccc2nc3c(nc2c1)c1ccccc1n3CCN1CCOCC1 | . | . | . | . | . | .
